In paper PMC11006913:
Changes are numbered by the printed parent chain.

What was measured:
Experiment in all cases: PBM; 200 nM protein, PBS
Conditions in all cases: dsDNA, one strand shown
SIX6 [1] = molecular target: T1, SIX6 (Homo sapiens, UniProt O95475 114-200, L167I)
T1 sequence: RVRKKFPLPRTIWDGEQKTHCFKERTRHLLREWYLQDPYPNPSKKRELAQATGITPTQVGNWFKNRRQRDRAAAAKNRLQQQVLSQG

SIX6 [2] = molecular target: T2, SIX6 (Homo sapiens, UniProt O95475 114-200, H141N)
T2 sequence: T1 sequence with H28N, I54L

SIX6 [3] = molecular target: T3, SIX6 (Homo sapiens, UniProt O95475 114-200, T165A)
T3 sequence: T1 sequence with T52A, I54L

SIX6 [4] = molecular target: T4, SIX6 (Homo sapiens, UniProt O95475 114-200, T165I)
T4 sequence: T1 sequence with T52I, I54L

SIX6 [5] = molecular target: T5, SIX6 (Homo sapiens, UniProt O95475 114-200, T165P)
T5 sequence: T1 sequence with T52P, I54L

SIX6 [6] = molecular target: T6, SIX6 (Homo sapiens, UniProt O95475 114-200, L167M)
T6 sequence: T1 sequence with I54M

SIX6 [7] = molecular target: T7, SIX6 (Homo sapiens, UniProt O95475 114-200, L143M)
T7 sequence: T1 sequence with L30M, I54L

SIX6 [8] = molecular target: T8, SIX6 (Homo sapiens, UniProt O95475 114-200, L143I)
T8 sequence: T1 sequence with L30I, I54L

SIX6 [9] = molecular target: T9, SIX6 (Homo sapiens, UniProt O95475 114-200, L167V)
T9 sequence: T1 sequence with I54V

SIX6 [10] = molecular target: T10, SIX6 (Homo sapiens, UniProt O95475 114-200)
T10 sequence: T1 sequence with I54L

SIX6 [11] = molecular target: T11, SIX6 (Homo sapiens, UniProt O95475 114-200, T165G)
T11 sequence: T1 sequence with T52G, I54L

SIX6 [12] = molecular target: T12, SIX6 (Homo sapiens, UniProt O95475 114-200, T139Q)
T12 sequence: T1 sequence with T26Q, I54L

SIX6 [13] = molecular target: T13, SIX6 (Homo sapiens, UniProt O95475 114-200, L143V)
T13 sequence: T1 sequence with L30V, I54L

| Sequence | binding signal (SIX6 [1]) | binding signal (SIX6 [2]) | binding signal (SIX6 [3]) | binding signal (SIX6 [4]) | binding signal (SIX6 [5]) | binding signal (SIX6 [6]) | binding signal (SIX6 [7]) | binding signal (SIX6 [8]) | binding signal (SIX6 [9]) | binding signal (SIX6 [10]) | binding signal (SIX6 [11]) | binding signal (SIX6 [12]) | binding signal (SIX6 [13]) |
| --- | --- | --- | --- | --- | --- | --- | --- | --- | --- | --- | --- | --- | --- |
| ATATCACG | 11.1 upbm affinity estimate (log intensity, higher = more binding, comparable within an allelic series) | 11.1 upbm affinity estimate (log intensity, higher = more binding, comparable within an allelic series) | 11 upbm affinity estimate (log intensity, higher = more binding, comparable within an allelic series) | 10.9 upbm affinity estimate (log intensity, higher = more binding, comparable within an allelic series) | – | – | – | – | – | – | – | – | – |
| CGGATAAA | 10.4 upbm affinity estimate (log intensity, higher = more binding, comparable within an allelic series) | 10.3 upbm affinity estimate (log intensity, higher = more binding, comparable within an allelic series) | 10.3 upbm affinity estimate (log intensity, higher = more binding, comparable within an allelic series) | 10.3 upbm affinity estimate (log intensity, higher = more binding, comparable within an allelic series) | 9.86 upbm affinity estimate (log intensity, higher = more binding, comparable within an allelic series) | 10.4 upbm affinity estimate (log intensity, higher = more binding, comparable within an allelic series) | 10.5 upbm affinity estimate (log intensity, higher = more binding, comparable within an allelic series) | 10 upbm affinity estimate (log intensity, higher = more binding, comparable within an allelic series) | 10.2 upbm affinity estimate (log intensity, higher = more binding, comparable within an allelic series) | 10.4 upbm affinity estimate (log intensity, higher = more binding, comparable within an allelic series) | – | – | – |
| ATCCAATA | 10.4 upbm affinity estimate (log intensity, higher = more binding, comparable within an allelic series) | 10.3 upbm affinity estimate (log intensity, higher = more binding, comparable within an allelic series) | 10.4 upbm affinity estimate (log intensity, higher = more binding, comparable within an allelic series) | 10.2 upbm affinity estimate (log intensity, higher = more binding, comparable within an allelic series) | – | 10.2 upbm affinity estimate (log intensity, higher = more binding, comparable within an allelic series) | 10.3 upbm affinity estimate (log intensity, higher = more binding, comparable within an allelic series) | – | 10.2 upbm affinity estimate (log intensity, higher = more binding, comparable within an allelic series) | 10.3 upbm affinity estimate (log intensity, higher = more binding, comparable within an allelic series) | 10.4 upbm affinity estimate (log intensity, higher = more binding, comparable within an allelic series) | 10.5 upbm affinity estimate (log intensity, higher = more binding, comparable within an allelic series) | – |
| AAGGTATC | 11.1 upbm affinity estimate (log intensity, higher = more binding, comparable within an allelic series) | 11 upbm affinity estimate (log intensity, higher = more binding, comparable within an allelic series) | – | – | – | – | – | – | – | – | – | – | – |
| ATACCTCC | 10.3 upbm affinity estimate (log intensity, higher = more binding, comparable within an allelic series) | 10.4 upbm affinity estimate (log intensity, higher = more binding, comparable within an allelic series) | – | – | 9.38 upbm affinity estimate (log intensity, higher = more binding, comparable within an allelic series) | – | – | – | – | 10.4 upbm affinity estimate (log intensity, higher = more binding, comparable within an allelic series) | 10.5 upbm affinity estimate (log intensity, higher = more binding, comparable within an allelic series) | 10.5 upbm affinity estimate (log intensity, higher = more binding, comparable within an allelic series) | 9.86 upbm affinity estimate (log intensity, higher = more binding, comparable within an allelic series) |
| CTGATATC | 11.1 upbm affinity estimate (log intensity, higher = more binding, comparable within an allelic series) | 11 upbm affinity estimate (log intensity, higher = more binding, comparable within an allelic series) | 11 upbm affinity estimate (log intensity, higher = more binding, comparable within an allelic series) | 10.9 upbm affinity estimate (log intensity, higher = more binding, comparable within an allelic series) | – | – | 10.9 upbm affinity estimate (log intensity, higher = more binding, comparable within an allelic series) | – | 10.9 upbm affinity estimate (log intensity, higher = more binding, comparable within an allelic series) | – | – | – | – |
| ACGGATCC | 10.2 upbm affinity estimate (log intensity, higher = more binding, comparable within an allelic series) | 10.1 upbm affinity estimate (log intensity, higher = more binding, comparable within an allelic series) | – | – | 9.26 upbm affinity estimate (log intensity, higher = more binding, comparable within an allelic series) | – | – | – | 10 upbm affinity estimate (log intensity, higher = more binding, comparable within an allelic series) | 10.2 upbm affinity estimate (log intensity, higher = more binding, comparable within an allelic series) | – | 10.5 upbm affinity estimate (log intensity, higher = more binding, comparable within an allelic series) | 9.67 upbm affinity estimate (log intensity, higher = more binding, comparable within an allelic series) |
| AGAATATC | 10.5 upbm affinity estimate (log intensity, higher = more binding, comparable within an allelic series) | 10.3 upbm affinity estimate (log intensity, higher = more binding, comparable within an allelic series) | 10.4 upbm affinity estimate (log intensity, higher = more binding, comparable within an allelic series) | 10.3 upbm affinity estimate (log intensity, higher = more binding, comparable within an allelic series) | 9.77 upbm affinity estimate (log intensity, higher = more binding, comparable within an allelic series) | 10.4 upbm affinity estimate (log intensity, higher = more binding, comparable within an allelic series) | 10.5 upbm affinity estimate (log intensity, higher = more binding, comparable within an allelic series) | 9.98 upbm affinity estimate (log intensity, higher = more binding, comparable within an allelic series) | 10.3 upbm affinity estimate (log intensity, higher = more binding, comparable within an allelic series) | 10.3 upbm affinity estimate (log intensity, higher = more binding, comparable within an allelic series) | 10.5 upbm affinity estimate (log intensity, higher = more binding, comparable within an allelic series) | 10.5 upbm affinity estimate (log intensity, higher = more binding, comparable within an allelic series) | – |
| AGGTGTCA | 10.4 upbm affinity estimate (log intensity, higher = more binding, comparable within an allelic series) | – | 11.2 upbm affinity estimate (log intensity, higher = more binding, comparable within an allelic series) | – | – | 9.88 upbm affinity estimate (log intensity, higher = more binding, comparable within an allelic series) | – | – | – | – | 11.2 upbm affinity estimate (log intensity, higher = more binding, comparable within an allelic series) | 11.1 upbm affinity estimate (log intensity, higher = more binding, comparable within an allelic series) | – |
| ACGGATAG | 10.1 upbm affinity estimate (log intensity, higher = more binding, comparable within an allelic series) | 10 upbm affinity estimate (log intensity, higher = more binding, comparable within an allelic series) | – | – | 9.43 upbm affinity estimate (log intensity, higher = more binding, comparable within an allelic series) | – | – | 9.74 upbm affinity estimate (log intensity, higher = more binding, comparable within an allelic series) | – | 10.2 upbm affinity estimate (log intensity, higher = more binding, comparable within an allelic series) | 10 upbm affinity estimate (log intensity, higher = more binding, comparable within an allelic series) | – | 9.74 upbm affinity estimate (log intensity, higher = more binding, comparable within an allelic series) |
